# Laboratory results published in PubChem BioAssay (Tox21).
# Several values for one entry are separate records, joined by “and”; a condition that tells them apart may be missing. Equal entries are not always repeated. Results filed as inconclusive are left out. The source holds several records for some structures; these can differ, active in one and inactive in another. Activity calls are given as the source filed them. Calls come from the whole dose curve; as a rule, active = well fitted curve in the direction sought with a large enough effect in the repeat runs; inconclusive = weak or mixed curves; inactive = no such curve, though single readings can be large; an effect the other way counts as inactive or inconclusive.
# Test: A CellTox Green Cytotoxicity Assay to monitor cytotoxicity in HepG2 cells - 16 hour (AID 1224876); note: nearly all actives have a fitted effect of over 45% in size
# Conditions: CellTox Green fluorescence; series mostly up to 76.8 µM; cytotoxicity increase: at the top concentration
# Summary of the method: (§1)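 Continuous culture of HepG2 cells with a membrane-impermeant DNA dye; rising fluorescence marks dead cells. Compound exposure lasted up to 40 h at 37 C, with reads every 8 h from 0 h.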
# % is set by controls: 0 for no effect and ±100 for the full control effect; potency is the fitted concentration of half-maximal effect.
Compound,Potency,cytotoxicity increase
CCC(OC(C)=O)C(CC(C)NC)(c1ccccc1)c1ccccc1 (stereo unspecified),62.2 µM (active),
c1ccc2nc(N3CCNCC3)ccc2c1,,0.458% [at 35.3 µM] (inactive)
Cc1c([N+](=O)[O-])c(C)c([N+](=O)[O-])c(C(C)(C)C)c1[N+](=O)[O-],,-8.17% (inactive)
Nc1ccccc1-c1ccccc1,,5.15% (inactive)
CCCCn1cc[n+](C)c1 (tested in a mixture with another compound),,1.1% (inactive)
CCC(C)c1cccc(C(C)CC)c1O (stereo unspecified),17.4 µM (active),
CC(C)[C@@H](Nc1ccc(C(F)(F)F)cc1Cl)C(=O)OC(C#N)c1cccc(Oc2ccccc2)c1 (stereo partly specified),,-9.35% (inactive)
C#CCC1=C(C)C(OC(=O)C2C(C=C(C)C)C2(C)C)CC1=O (stereo unspecified),,-1.11% (inactive)
CCOP(=O)(Sc1ccccc1)Sc1ccccc1,,-8.59% (inactive)
C[C@@H]1CC2=CC(=O)CC[C@@H]2[C@H]2CC[C@@]3(C)[C@@H](CC[C@]3(C)O)[C@@H]21,,-0.575% [at 35.3 µM] (inactive)
CCN1CCC2(CC1)COc1cc3c(cc12)N(C(=O)c1ccc(-c2ccc(-c4nnc(C)o4)cc2C)cc1)CC3,50.7 µM (active),
CCCCON=O,,-1.67% (inactive)
ClC1=C(Cl)[C@]2(Cl)[C@H]3[C@H]([C@@H]4C=C[C@H]3C4)[C@@]1(Cl)C2(Cl)Cl,54.9 µM (active),
C=CCBr,,-0.0915% (inactive)
CC(=O)[O-].CC(=O)[O-].CC(=O)[O-].[Sb+3],,-16% [at 2.72 µM] (inactive)
O=S(=O)(O)F,,-5.04% (inactive)
[O-][Cl+3]([O-])([O-])O,,-10.9% (inactive)
CC(Cc1ccc2c(c1)OCO2)NO (stereo unspecified),,-10.8% (inactive)
COC(=O)c1ccccc1S(=O)(=O)NC(=O)Nc1nc(C)nc(OC)n1,,1.98% (inactive)
COc1ccc2c3c1O[C@H]1[C@H](O)CC[C@H]4[C@@H](C2)N(C)CC[C@@]341,,8.09% (inactive)
CN1[C@@H]2CC[C@H]1CC(O)C2 (stereo partly specified),,-13.9% (inactive)
CSC(C)(C)/C=N/O,,-1.71% (inactive)
CNC(=O)CSP(=O)(OC)OC,,5.08% (inactive)
CN,,1.02% (inactive)
CC(=O)O.CC(=O)O.CC(=O)O.CC(=O)O.CC(=O)O.CC(=O)O.CC(=O)O.O.O.[Cr].[Cr].[Cr],,-0.744% (inactive)
CC(=O)C(Cl)C(=O)N(C)C (stereo unspecified),,0.096% (inactive)
COP(=O)(OC)O/C(=C\Cl)c1cc(Cl)c(Cl)cc1Cl,,14.9% (inactive)
O=[N+]([O-])c1ccccc1-c1ccccc1,,2.96% (inactive)
CCNc1nc(NC(C)C(C)C)nc(SC)n1 (stereo unspecified),,-0.946% (inactive)
O=S1OCC2C(CO1)C1(Cl)C(Cl)=C(Cl)C2(Cl)C1(Cl)Cl (stereo unspecified),48.9 µM (active),

# Test: qHTS RealTime-Glo MT Cell Viability Assay in HepG2 cells - 32 hour (AID 1224877); note: nearly all actives have a fitted effect of over 55% in size
# Conditions: RealTime-Glo luminescence; series mostly up to 76.8 µM; activity change, negative = cytotoxic: at the top concentration
# Summary of the method: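 Cell number in HepG2 cultures estimated from NanoLuc luminescence generated by metabolic reduction of a prosubstrate by living cells. The homogeneous, nonlytic format allowed repeated reads at 0, 8, 16, 24, 32 and 40 h of compound exposure.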
Compound,Potency,"activity change, negative = cytotoxic"
CCC(OC(C)=O)C(CC(C)NC)(c1ccccc1)c1ccccc1 (stereo unspecified),62.2 µM (active),
c1ccc2nc(N3CCNCC3)ccc2c1,,-7.22% [at 35.3 µM] (inactive)
Cc1c([N+](=O)[O-])c(C)c([N+](=O)[O-])c(C(C)(C)C)c1[N+](=O)[O-],,-9.77% (inactive)
Nc1ccccc1-c1ccccc1,,0.0882% (inactive)
CCCCn1cc[n+](C)c1 (tested in a mixture with another compound),,-1.33% (inactive)
CCC(C)c1cccc(C(C)CC)c1O (stereo unspecified),,-7.59% (inactive)
CC(C)[C@@H](Nc1ccc(C(F)(F)F)cc1Cl)C(=O)OC(C#N)c1cccc(Oc2ccccc2)c1 (stereo partly specified),,2.7% (inactive)
Nc1ccc(N=Nc2ccccc2)cc1,,-7.63% (inactive)
CCO/N=C(\CC)C1=C(O)CC(c2c(C)cc(C)cc2C)CC1=O (stereo unspecified),,9.88% (inactive)
C#CCC1=C(C)C(OC(=O)C2C(C=C(C)C)C2(C)C)CC1=O (stereo unspecified),,-18.1% (inactive)
C[C@@H]1CC2=CC(=O)CC[C@@H]2[C@H]2CC[C@@]3(C)[C@@H](CC[C@]3(C)O)[C@@H]21,,-1.92% [at 35.3 µM] (inactive)
CCN1CCC2(CC1)COc1cc3c(cc12)N(C(=O)c1ccc(-c2ccc(-c4nnc(C)o4)cc2C)cc1)CC3,45.2 µM (active),
CCCCON=O,,1.76% (inactive)
C=CCBr,,2.62% (inactive)
O=S(=O)(O)F,,1.13% (inactive)
CC(Cc1ccc2c(c1)OCO2)NO (stereo unspecified),,-0.177% (inactive)
Cc1cccc(Cc2cnc[nH]2)c1C,,3.8% [at 35.3 µM] (inactive)
COc1ccc2c3c1O[C@H]1[C@H](O)CC[C@H]4[C@@H](C2)N(C)CC[C@@]341,,0.367% (inactive)
CN1[C@@H]2CC[C@H]1CC(O)C2 (stereo partly specified),,3.46% (inactive)
CSC(C)(C)/C=N/O,,3.41% (inactive)
CNC(=O)CSP(=O)(OC)OC,,1.93% (inactive)
CN,,0.114% (inactive)
CC(=O)O.CC(=O)O.CC(=O)O.CC(=O)O.CC(=O)O.CC(=O)O.CC(=O)O.O.O.[Cr].[Cr].[Cr],,3.25% (inactive)
CC(=O)C(Cl)C(=O)N(C)C (stereo unspecified),,2.11% (inactive)
O=[N+]([O-])c1ccccc1-c1ccccc1,,-2.11% (inactive)
CC(=O)[O-].CC(=O)[O-].CC(=O)[O-].[Cr+3],,-1.09% (inactive)
COP(=S)(OC)Oc1ccc([N+](=O)[O-])c(C)c1,,-14.8% (inactive)
CCNc1nc(NC(C)C(C)C)nc(SC)n1 (stereo unspecified),,-0.251% (inactive)
O=S1OCC2C(CO1)C1(Cl)C(Cl)=C(Cl)C2(Cl)C1(Cl)Cl (stereo unspecified),inactive and 54.9 µM (active),

# Test: A CellTox Green Cytotoxicity Assay to monitor cytotoxicity in HepG2 cells - 24 hour (AID 1224878); note: nearly all actives have a fitted effect of over 45% in size
# Conditions: CellTox Green fluorescence; series mostly up to 76.8 µM; cytotoxicity: at the top concentration
# Summary of the method: as §1
Compound,cytotoxicity,Potency
c1ccc2nc(N3CCNCC3)ccc2c1,26.9% [at 35.3 µM] (inactive),
Cc1c([N+](=O)[O-])c(C)c([N+](=O)[O-])c(C(C)(C)C)c1[N+](=O)[O-],-4.76% (inactive),
Nc1ccccc1-c1ccccc1,5.69% (inactive),
CCCCn1cc[n+](C)c1 (tested in a mixture with another compound),-0.157% (inactive),
FC(F)C(F)(F)OCC(Cn1cncn1)c1ccc(Cl)cc1Cl (stereo unspecified),,48.7 µM (active)
Nc1ccc(N=Nc2ccccc2)cc1,3.13% (inactive),
CC(C)N(C(=O)CCl)c1ccccc1,,inactive
O=C(N[C@@H]1N=C(c2ccccc2F)c2cccc3c2N(CC3)C1=O)c1cc2ccccc2[nH]1,,21.3 µM (active)
C#CCC1=C(C)C(OC(=O)C2C(C=C(C)C)C2(C)C)CC1=O (stereo unspecified),0.0101% (inactive),
C[C@@H]1CC2=CC(=O)CC[C@@H]2[C@H]2CC[C@@]3(C)[C@@H](CC[C@]3(C)O)[C@@H]21,-2.94% [at 35.3 µM] (inactive),
CCCCON=O,-6.45% (inactive),
ClC1=C(Cl)[C@]2(Cl)[C@H]3[C@H]([C@@H]4C=C[C@H]3C4)[C@@]1(Cl)C2(Cl)Cl,,54.9 µM (active)
C=CCBr,1.43% (inactive),
CC(=O)[O-].CC(=O)[O-].CC(=O)[O-].[Sb+3],-19.2% [at 2.72 µM] (inactive),
CC(Cc1ccc2c(c1)OCO2)NO (stereo unspecified),-11% (inactive),
COC(=O)c1ccccc1S(=O)(=O)NC(=O)Nc1nc(C)nc(OC)n1,-0.399% (inactive),
CC(C)(C)c1ccc(OP(=O)(Oc2ccccc2)Oc2ccccc2)cc1,0.0823% (inactive),
COc1ccc2c3c1O[C@H]1[C@H](O)CC[C@H]4[C@@H](C2)N(C)CC[C@@]341,9.62% (inactive),
CSC(C)(C)/C=N/O,-0.385% (inactive),
CNC(=O)CSP(=O)(OC)OC,-0.989% (inactive),
CN,2.05% (inactive),
CC(=O)O.CC(=O)O.CC(=O)O.CC(=O)O.CC(=O)O.CC(=O)O.CC(=O)O.O.O.[Cr].[Cr].[Cr],3.03% (inactive),
CC(=O)C(Cl)C(=O)N(C)C (stereo unspecified),5.3% (inactive),
O=[N+]([O-])c1ccccc1-c1ccccc1,4.27% (inactive),
COP(=S)(OC)Oc1ccc([N+](=O)[O-])c(C)c1,-11.2% (inactive),
CCNc1nc(NC(C)C(C)C)nc(SC)n1 (stereo unspecified),-0.0532% (inactive),
O=S1OCC2C(CO1)C1(Cl)C(Cl)=C(Cl)C2(Cl)C1(Cl)Cl (stereo unspecified),,48.9 µM (active)
